# aDG glyco act: alpha-DG glycosylation activation | Pro5-aDG cells, alpha-DG glycosylation AlphaScreen (IIH6); 0% Pro5, 100% B10-LARGE cell signal | activation, % at 10 µM | 360,000 compounds, 0.22% hits | AID 624168;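 active = activation of at least 8% versus controls, or a plate z-score of at least 8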;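 also: Pro5 are CHO cells carrying HIG-tagged alpha-DG that lacks glycosylation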
# ADAM17 inh: ADAM17 inhibition, QFRET primary screen; recombinant ADAM17, EDANS/DABCYL FRET peptide cleavage; 370,000 compounds, 0.83% hits; inhibition, % at 6.95 µM; P78536;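 active = inhibition above the mean of compounds lying between control limits plus 3 SD, set per campaign, cut at about 8.5% in these data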
# ADAM10 inh: inhibits human ADAM10; O14672; inhibition, % at 7 µM; 370,000 compounds, 0.62% hits; recombinant ADAM10, EDANS/DABCYL FRET peptide cleavage, 3 h;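 active = inhibition above a per-campaign cutoff equal to the mean of compounds falling between control-based bounds plus 3 SD, cut at about 20% in these data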
# GRIN3A LBD mod: modulates the human NR3A ligand-binding domain; NR3A LBD differential scanning fluorimetry, Tm shift; 0% = protein alone, 100% = glycine-bound protein; AID 1259313; Tm shift relative to glycine control, % at 25 µM; 340,000 compounds, 2.5% hits;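 active = melting temperature shift of at least 10% of the positive control shift, at one fixed dose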
# FAS-TE inh: inhibitors of human fatty acid synthase thioesterase domain. recombinant FAS-TE, OMFH fluorogenic substrate, fluorescence endpoint. inhibition, % at 15 µM. 360,000 compounds, 0.67% hits. AID 602261;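 active = compounds whose normalised, plate-corrected inhibition of enzyme fluorescence in the single-dose primary screen is 50% or more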
# A number is an active result; n = inactive; x = not tested or not shown. Sampled rows, rich in hits. Any-hit rate of the full collection: about 4%.
SMILES,aDG glyco act,ADAM17 inh,ADAM10 inh,GRIN3A LBD mod,FAS-TE inh
CCOC(=O)c1ccc(NC(=S)NCc2ccc(S(N)(=O)=O)cc2)cc1,n,n,n,n,n
O=[N+]([O-])c1ccc(-c2nc(Nc3ccc(O)cc3)c3ccccc3n2)cc1,n,n,n,22.9,n
NS(=O)(=O)c1ccc(N2N=C(c3ccccc3)CC2c2cccc(Cl)c2)cc1 (configuration not stated),n,n,n,24.1,n
CCOC(=O)c1c(N)sc(C(=O)Nc2ccc3c(c2)OCO3)c1C,n,n,n,27.7,n
CCc1noc(C)c1C(=O)NCCc1c[nH]c2ccccc12,n,n,n,n,n
CC(C)=CCOc1ccc([C@@H]2COc3c(ccc4c3C=CC(C)(C)O4)C2)c(O)c1,n,n,n,15,n
CCOC(=O)c1cnc2c(Cl)cccc2c1NCCCN1CCOCC1,n,n,n,n,n
COc1ccc(NC(=O)Cc2c(C)n(C(=O)c3ccc(Cl)cc3)c3ccc(OC)cc23)cc1,n,n,n,n,n
CCOC(=O)Cc1csc(NC(=O)NC2(C(F)(F)F)Oc3cc(Cl)c(Cl)cc3O2)n1,n,n,n,11,n
COc1cc([N+](=O)[O-])ccc1NC(=O)Nc1ccc2c(c1)OCCO2,n,n,n,n,n
CN(C)c1ccc(NC(=O)Nc2cccc(Cl)c2)cc1,n,n,n,22.5,n
Cc1cccc(-c2nnn(C/C(N)=N/O)n2)c1,n,n,n,n,n
Fc1ccc(-c2ccc(Nc3cccc(F)c3)nn2)cc1,n,n,n,30.2,n
O=c1[nH]cnc2sc3c(c12)CCN(Cc1ccccc1)C3,n,n,n,n,n
NS(=O)(=O)c1ccc2nc(NC(=O)c3ccc4c(c3)OCCO4)sc2c1,n,n,n,n,n
O=C(Nc1ccccc1)c1ccc(-c2ccccc2)s1,n,n,n,14.5,n
Clc1ccc(C2=NN(c3ccccc3)C(c3ccco3)C2)cc1 (configuration not stated),n,n,n,n,n
CC(=O)Nc1ccc(N=Cc2c(O)c(C(=O)Nc3ccccc3)cc3ccccc23)cc1,x,n,n,n,x
O=C(Nc1ccc(-c2cn3ccsc3n2)cc1)C1CCCC1,n,n,n,n,n
Cc1cccc(C2CC(c3ccccc3)=NN2c2ccc(S(N)(=O)=O)cc2)c1 (configuration not stated),n,n,n,x,n
N#CC1=C(SCC(=O)NC23CC4CC(CC(C4)C2)C3)NC(=O)C(C#N)C12CCCCC2 (configuration not stated),n,n,n,12,n
Cc1[nH]c2ccccc2c1CC(=O)Nc1ccc(Nc2ccccc2)cc1,x,n,n,x,x
CCSc1nnc(NC(=O)CSC2=NN3CCCC(=O)N=C3S2)s1,n,n,n,n,n
C=CCn1c(CNC(=O)c2cccs2)nnc1SCC(=O)c1ccc(Br)cc1,n,n,n,13.3,n
C/C(=N\Nc1cc(C)nc(-c2ccccc2)n1)c1cccc([N+](=O)[O-])c1,n,n,n,17,n
SMILES,aDG glyco act,ADAM17 inh,ADAM10 inh,GRIN3A LBD mod,FAS-TE inh
Nc1nonc1-n1nnc(C(=O)N/N=C/c2ccc3c(c2)OCO3)c1-c1ccccc1,n,n,n,n,n
Nc1nn2c(C(F)(F)F)cc(=O)[nH]c2c1N=Nc1cccc(F)c1,n,x,x,21.1,n
COc1ccc(Nc2nc(-c3cccc([N+](=O)[O-])c3)nc3ccccc23)cc1,n,n,n,46.2,n
C=CCN(C(=O)[C@@H](C1CC1)[C@@H](O)c1ccc(Cl)cc1)c1ccccc1,x,n,n,x,x
CN(C)CCCn1c(N)c(C#N)c2nc3ccccc3nc21,n,n,n,n,n
Cc1ccc(NC(=O)CSc2ncn[nH]2)cc1,n,n,n,n,n
CCc1cc(=O)oc2cc(C)cc(OC(C)C(=O)NCCCN3CCOCC3)c12 (configuration not stated),n,n,n,n,n
Cc1ccc(S(=O)(=O)N(C)c2ccc(C(=O)Nc3ccccn3)cc2)cc1,n,n,n,n,n
O=[N+]([O-])c1cccc(S(=O)(=O)Nc2cccc(-c3ccc(N4CCCC4)nn3)c2)c1,n,n,n,n,n
COC(=O)COc1ccccc1C(=O)Nc1ccc(OC)cc1,n,n,n,n,n
COc1ccc(N2CCN(C(=O)CNC(=O)Cc3ccc(Cl)cc3)CC2)cc1,n,n,n,12.6,n
Cc1noc(C)c1NC(=O)Nc1cccc2c1O[C@H](CN(C)S(=O)(=O)c1ccccc1)[C@@H](C)CN([C@H](C)CO)C2=O,n,n,n,n,n

# Source: PubChem
